High-throughput results from PubChem BioAssay.
An excerpt weighted towards active compounds, which were near 27% of everything screened.
CYP2C9 inhib: blockers of cytochrome P450 2C9 activity – biochemical, luminescence, ADME assay, primary screen; P11712; CYP2C9 Supersomes, luciferin-H conversion; inhibition, % at 5 µM; hit rate 20% among 96,000; AID 777, 2007;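 active = blocking of liver enzyme CYP2C9 beyond about 50% at 5 µM, limit read from the data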
CYP2C19 activ: human CYP2C19 activators, primary screen, biochemical, luminescence; Cytochrome P450 2C19 (Homo sapiens), P33261; activation factor at 5 µM; recombinant CYP2C19, luciferin-H EGE luminescence; active compounds read high; 0 = fully inhibited enzyme, 1 = untreated enzyme; 96,000 tested, under 10 active;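 active = activation factor of at least 2 at 5 µM in the primary screen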;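 also: 0 = wells with 2.5 mM tranylcypromine and 1 = vehicle-only wells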
CYP2C19 inh: blockers of cytochrome P450 2C19 activity – biochemical, luminescence, ADME assay, primary screen; P33261; CYP2C19 Supersomes, luciferin-H EGE luminescence, 30 min; inhibition, % at 5 µM; hit rate 21% among 96,000; AID 778, 2007;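 active = CYP2C19 inhibition above a set limit at 5 µM in the primary screen, cut at about 50% in these data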;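 also: plate controls were negative control wells for no effect and 2.5 mM tranylcypromine positive control for full effect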
CYP2C9 act: human CYP2C9 activators, primary screen, biochemical, luminescence | recombinant CYP2C9, luciferin-H conversion; active compounds read high; factor 1 = untreated enzyme, 0 = blocked | activation factor at 5 µM | hit rate 1.4% among 96,000;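 active = activation factor of 2 or more for CYP2C9 at a 5 µM dose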;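 also: 0 = sulfaphenazole-blocked wells and 1 = vehicle-only wells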
Cav3 T inh: Cav3.2 calcium influx blockers – cell-based, Fluo-4 calcium fluorescence, FDSS, MLSMR library, primary screen. Cav3.2-expressing cells; active compounds read low. B-score at 10 µM. hit rate 4% among 100,000. AID 449739, 2010;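 active = single-dose well whose peak fluorescence ratio is a statistical outlier from its plate by either plate-standardised score or position-corrected B-score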
* marks the source's active call; other numbers are inactive results; . = no result shown.

SMILES | CYP2C9 inhib | CYP2C19 activ | CYP2C19 inh | CYP2C9 act | Cav3 T inh
COc1cc(C)c(S(=O)(=O)Nc2ccccc2F)cc1C | 52* | 0.1 | 88* | 0.5 | .
COc1ccc(C(=O)CN2C(=O)NC(C)(c3ccccc3)C2=O)cc1OC (configuration not stated) | 16 | 1 | 1 | 0.8 | -0.14
O=C(NCCC1=CCCCC1)NC12CC3CC(CC(C3)C1)C2 | . | . | . | . | -3.2
COc1ccc(Cl)cc1S(=O)(=O)N1CCN(C(=O)COc2ccccc2)CC1 | -60 | 0.4 | 62* | 1.6 | -1
C=CCn1c(=S)[nH]c2ccc(Br)cc2c1=O | 38 | 0.4 | 62* | 0.6 | 0.76
CCOc1ccc(NS(=O)(=O)c2ccc3c(c2)oc(=O)n3C)cc1 | 25 | 0.9 | 7 | 0.8 | 0.017
O=C(Nc1ccc(Cl)cn1)C1CCCN1S(=O)(=O)c1ccc(Cl)cc1 (configuration not stated) | 74* | 0.6 | 43 | 0.3 | -0.72
Fc1cccc2sc(N3CCCCC3)nc12 | 8 | 0.4 | 60* | 0.9 | -1.4
O=C(CCOc1ccccc1)OCC(=O)c1cc2ccccc2o1 | 65* | 0.3 | 70* | 0.4 | -1.6
CCOC(=O)N1CCN(Cc2c(F)cccc2Cl)CC1 | 42 | 0.8 | 17 | 0.6 | -1.3
Cc1ccc(/C(=C\CN2CCCC2)c2ccccn2)cc1 | . | . | . | . | 0.37
CCOc1ccc(-c2nc(CSCC(=O)N3CCN(c4cccc(OC)c4)CC3)c(C)o2)cc1 | 94* | 0.2 | 83* | 0.1 | -2.5
Cc1ccc(C(=O)ONc2ccc(N=NC(=O)c3ccccc3O)cc2)cc1 | 92* | 0 | 100* | 0.1 | -0.27
O=C(CSc1nnc(CNC(=O)c2cccs2)o1)NCCc1ccccc1 | . | . | . | . | 0.68
CSc1ccc(Cn2nnc(C(=O)Nc3ccc(C)c(C)c3)c2N)cc1 | 25 | 0.6 | 37 | 0.7 | 0.046
Cn1c(=O)[nH]c(=O)c2c1nc(Sc1nc3ccccc3s1)n2Cc1ccccc1 | 22 | 0.8 | 19 | 0.8 | -1.6
CC12CC(c3ccccc3O1)N(C(=O)c1ccco1)C(=S)N2c1ccc(F)cc1 (configuration not stated) | 45 | 0.4 | 63* | 0.6 | -2.6
CCOC(=O)C1CCN(S(=O)(=O)c2cccc(-c3cn4cc(Cl)ccc4n3)c2)CC1 | 67* | 0.2 | 76* | 0.3 | 0.14
CCOC(=O)c1ccccc1NC(=O)Cc1ccccc1OC | . | . | . | . | -1.8
COc1ccccc1C(=O)Nc1ncc2c(n1)CC(c1ccco1)CC2=O (configuration not stated) | 29 | 0.4 | 56* | 0.7 | -0.16
CC1(C)NC(=O)N(CC(O)COC2CCCCC2)C1=O (configuration not stated) | 42 | 0.2 | 82* | 0.6 | .
CC(C1CC1)N(C(=O)NC1CCS(=O)(=O)C1)c1ccccc1 (configuration not stated) | -14 | 1 | -3 | 1.1 | 0.59
Clc1ccc(Nc2nc(-c3cccnc3)cs2)cc1 | 6 | 0.2 | 83* | 0.9 | 0.54
CN(CCNC(=O)C1CC(=O)N(c2ccc(F)c(Cl)c2)C1)Cc1ccccc1 (configuration not stated) | -29 | 1 | 4 | 1.3 | .
CCC(CC)c1nnc(NC(=O)c2c(C)nn(Cc3ccccc3Cl)c2C)s1 | 52* | 0.8 | 19 | 0.5 | -4
COc1cccc(NC(=O)C2CCCN(S(=O)(=O)c3cccc4nsnc34)C2)c1 (configuration not stated) | 67* | 0.5 | 50* | 0.3 | -0.36
COc1ccc(C2C(C#N)=C(N)Oc3n[nH]c(C)c32)cc1Cn1cc([N+](=O)[O-])cn1 (configuration not stated) | 67* | 0.8 | 21 | 0.3 | -1.5
